The campaign covered roughly 5,500 compounds. About 2,000 (36%) were called active. Another 18% or so got no clear call; they are omitted. Rule as the data show it: active = normalized growth mostly below about 0.91 (no sharp cut-off); inconclusive = no clear call, values can overlap the other calls; inactive = mostly above about 0.92. This is one part of the list.
Assay: chemical genetic growth profiling, strain panel (AID 1159580);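 also: tested at 20 µM; growth read once vehicle control cultures reached saturation at 30 °C; 1 = growth at the plate median or of vehicle wells; lower values mean less growth of the strain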
Conditions: growth OD
[1] = S. cerevisiae deletion strains, locus YHR030C, strain SLT2, hits give low values
[2] = S. cerevisiae deletion strains, locus YJL095W, strain BCK1, hits give low values

Measured: normalized growth

C=Cc1c(C)c2cc3nc(c4c5[nH]c(cc6nc(cc1[nH]2)C(C)=C6CC)c(C)c5C(=O)[C@@H]4C(=O)OC)[C@@H](CCC(=O)OC/C=C(\C)CCCC(C)CCCC(C)CCCC(C)C)[C@@H]3C (some centres undefined)
inactive: [1] 0.987 | S. cerevisiae deletion strains, locus YHR079C, strain IRE1, hits give low values 0.972 | [2] 0.978 | S. cerevisiae deletion strains, locus YJR066W, strain TOR1, hits give low values 0.934 | S. cerevisiae deletion strains, locus YLR113W, strain HOG1, hits give low values 0.957 | S. cerevisiae deletion strains, locus YNL183C, strain NPR1, hits give low values 0.935 | S. cerevisiae deletion strains, locus YOR231W, strain MKK1, hits give low values 0.954 | S. cerevisiae deletion strains, locus YPL256C, strain CLN2, hits give low values 0.965

CCC(C)C(=O)O[C@H]1[C@H](O)C2C(CN3CC(C)CCC3[C@@]2(C)O)C2C[C@]34O[C@]5(O)C(OC(=O)C(C)(O)C(C)O)CC[C@@]3(C)C5C(OC(C)=O)[C@@H](OC(C)=O)C4[C@@]21O (some centres undefined)
inactive: S. cerevisiae deletion strains, locus YAL013W, strain DEP1, hits give low values 1.01 | S. cerevisiae deletion strains, locus YBR021W, strain FUR4, hits give low values 0.996 | S. cerevisiae deletion strains, locus YBR229C, strain ROT2, hits give low values 1 | S. cerevisiae deletion strains, locus YCL029C, strain bik1, hits give low values 1 | S. cerevisiae deletion strains, locus YDL035C, strain GPR1, hits give low values 1.02 | S. cerevisiae deletion strains, locus YDL074C, strain BRE1, hits give low values 1.01 | S. cerevisiae deletion strains, locus YDL101C, strain DUN1, hits give low values 1.01 | S. cerevisiae deletion strains, locus YDL134C, strain PPH21, hits give low values 1.01 | S. cerevisiae deletion strains, locus YDL185W, strain tfp1, hits give low values 0.999 | S. cerevisiae deletion strains, locus YDL192W, strain arf1, hits give low values 1 | S. cerevisiae deletion strains, locus YDR101C, strain arx1, hits give low values 0.986 | S. cerevisiae deletion strains, locus YDR150W, strain NUM1, hits give low values 1.01 | S. cerevisiae deletion strains, locus YDR162C, strain NBP2, hits give low values 1.01 | S. cerevisiae deletion strains, locus YDR318W, strain mcm21, hits give low values 0.998 | S. cerevisiae deletion strains, locus YDR388W, hits give low values 1 | S. cerevisiae deletion strains, locus YDR502C, strain sam2, hits give low values 0.996 | S. cerevisiae deletion strains, locus YEL061C, strain CIN8, hits give low values 1.01 | S. cerevisiae deletion strains, locus YER110C, hits give low values 0.994 | S. cerevisiae deletion strains, locus YER155C, strain BEM2, hits give low values 1 | S. cerevisiae deletion strains, locus YER167W, strain BCK2, hits give low values 1.07 | S. cerevisiae deletion strains, locus YGL078C, strain dbp3, hits give low values 1 | S. cerevisiae deletion strains, locus YGL086W, strain mad1, hits give low values 1 | S. cerevisiae deletion strains, locus YGL248W, strain PDE1, hits give low values 1.01 | S. cerevisiae deletion strains, locus YGR078C, strain PAC10, hits give low values 1.01 | S. cerevisiae deletion strains, locus YGR135W, strain pre9, hits give low values 0.997 | S. cerevisiae deletion strains, locus YGR229C, strain SMI1, hits give low values 1.03 | S. cerevisiae deletion strains, locus YGR252W, strain gcn5, hits give low values 1.01 | [1] 1 | S. cerevisiae deletion strains, locus YHR079C, strain IRE1 (second series), hits give low values 0.998 | S. cerevisiae deletion strains, locus YHR094C, strain hxt1, hits give low values 1 | S. cerevisiae deletion strains, locus YHR129C, strain ARP1, hits give low values 1 | S. cerevisiae deletion strains, locus YHR200W, strain rpn10, hits give low values 1 | S. cerevisiae deletion strains, locus YIL066C, strain RNR3, hits give low values 1.01 | S. cerevisiae deletion strains, locus YIL073C, strain SPO22, hits give low values 1.02 | S. cerevisiae deletion strains, locus YIL125W, strain kgd1, hits give low values 1.01 | S. cerevisiae deletion strains, locus YIR030C, strain dcg1, hits give low values 0.991 | [2] 0.994 | S. cerevisiae deletion strains, locus YJL134W, strain LCB3, hits give low values 1.01 | S. cerevisiae deletion strains, locus YJL168C, strain set2, hits give low values 1 | S. cerevisiae deletion strains, locus YJL187C, strain SWE1 (second series), hits give low values 1.01 | S. cerevisiae deletion strains, locus YJR043C, strain POL32, hits give low values 0.984 | S. cerevisiae deletion strains, locus YJR075W, strain HOC1, hits give low values 1.01 | S. cerevisiae deletion strains, locus YKL009W, strain mrt4, hits give low values 1 | S. cerevisiae deletion strains, locus YKL068W, hits give low values 1.01 | S. cerevisiae deletion strains, locus YKL085W, strain MDH1 (second series), hits give low values 1 | S. cerevisiae deletion strains, locus YKL085W, strain MDH1, hits give low values 1 | S. cerevisiae deletion strains, locus YKL190W, strain CNB1, hits give low values 1.01 | S. cerevisiae deletion strains, locus YKR001C, strain vps1, hits give low values 0.98 | S. cerevisiae deletion strains, locus YLR039C, strain RIC1, hits give low values 1 | S. cerevisiae deletion strains, locus YLR058C, strain SHM2, hits give low values 1.01 | S. cerevisiae deletion strains, locus YLR102C, strain apc9, hits give low values 1 | S. cerevisiae deletion strains, locus YLR262C, strain YPT6, hits give low values 0.996 | S. cerevisiae deletion strains, locus YLR268W, strain sec22, hits give low values 0.981 | S. cerevisiae deletion strains, locus YLR330W, strain CHS5, hits give low values 1.02 | S. cerevisiae deletion strains, locus YLR342W, strain FKS1 (second series), hits give low values 1 | S. cerevisiae deletion strains, locus YLR371W, strain rom2, hits give low values 1 | S. cerevisiae deletion strains, locus YLR418C, strain cdc73, hits give low values 1 | S. cerevisiae deletion strains, locus YML016C, strain PPZ1, hits give low values 1 | S. cerevisiae deletion strains, locus YML032C, strain rad52, hits give low values 0.991 | S. cerevisiae deletion strains, locus YML124C, strain tub3, hits give low values 0.996 | S. cerevisiae deletion strains, locus YMR078C, strain ctf18, hits give low values 1.01 | S. cerevisiae deletion strains, locus YMR223W, strain ubp8, hits give low values 0.999 | S. cerevisiae deletion strains, locus YMR263W, strain SAP30, hits give low values 1 | S. cerevisiae deletion strains, locus YMR307W, strain GAS1, hits give low values 0.987 | S. cerevisiae deletion strains, locus YNL067W, strain RPL9B, hits give low values 1 | S. cerevisiae deletion strains, locus YNL128W, strain TEP1, hits give low values 1.02 | S. cerevisiae deletion strains, locus YNL153C, strain GIM3, hits give low values 0.996 | S. cerevisiae deletion strains, locus YNL233W, strain BNI4, hits give low values 1.01 | S. cerevisiae deletion strains, locus YNL250W, strain rad50, hits give low values 0.99 | S. cerevisiae deletion strains, locus YNL271C, strain bni1, hits give low values 0.992 | S. cerevisiae deletion strains, locus YNL298W, strain CLA4, hits give low values 0.986 | S. cerevisiae deletion strains, locus YNL307C, strain MCK1, hits give low values 1.01 | S. cerevisiae deletion strains, locus YNL322C, strain KRE1, hits give low values 1.01 | S. cerevisiae deletion strains, locus YNR052C, strain pop2, hits give low values 1 | S. cerevisiae deletion strains, locus YOL006C, strain TOP1, hits give low values 1.02 | S. cerevisiae deletion strains, locus YOL012C, strain htz1 0.933 | S. cerevisiae deletion strains, locus YOL147C, strain pex11, hits give low values 0.996 | S. cerevisiae deletion strains, locus YOR061W, strain CKA2, hits give low values 1.01 | S. cerevisiae deletion strains, locus YOR069W, strain VPS5, hits give low values 1.01 | S. cerevisiae deletion strains, locus YOR136W, strain idh2, hits give low values 1 | S. cerevisiae deletion strains, locus YOR144C, strain elg1, hits give low values 0.996 | S. cerevisiae deletion strains, locus YOR184W, strain ser1, hits give low values 1.02 | S. cerevisiae deletion strains, locus YOR316C, strain cot1, hits give low values 1 | S. cerevisiae deletion strains, locus YPL055C, strain LGE1, hits give low values 1.03 | S. cerevisiae deletion strains, locus YPL241C, strain CIN2, hits give low values 1.01 | S. cerevisiae deletion strains, locus YPR119W, strain clb2, hits give low values 1 | S. cerevisiae deletion strains, locus YPR141C, strain kar3, hits give low values 0.996 | S. cerevisiae deletion strains, locus YPR163C, strain tif3, hits give low values 0.996 | S. cerevisiae deletion strains, locus YPR167C, strain met16, hits give low values 1.01 | S. cerevisiae deletion strains, strain wtn01, hits give low values 0.997 | S. cerevisiae strains, strain wild type, hits give low values 1.01

Reference: PubChem BioAssay AID1159580 (chemical genetic matrix, 2015)
